# Hits are enriched below; roughly 6.9% of the tested compounds scored in any of these assays.
# Giardia kill = Small Molecules that selectively kill Giardia lamblia: qHTS; Giardia lamblia trophozoite viability; activity change, % at 7.66 µM, hits read low; actives 0.15% (n = 340,000); AID 540267, 2011; in the data active = activity change below about -80%; inconclusive = between about -30% and that limit;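 also: parasites exposed to compound for two days anaerobically before the ATP read; % is scaled to controls: 0 for no effect and ±100 for the full control effect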
#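 Anaerobic 48 hrs incubation at 37 deg C of 100 trophozoites/well with test compounds; ATPLite 1-Step luminescence, 15-30 min RT, reports cellular ATP as viability.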
# SW480 rereplic = A quantitative high throughput screen for small molecules that induce DNA re-replication in SW480 colon adenocarcinoma cells; SW480 DNA re-replication, Hoechst DNA content imaging, 48 h; Potency, µM (titrated, usually from 46.1 µM), for the others: at the highest dose re-replication activation, most hits filed as activators; actives 1.8% (n = 340,000); also: potency is read from the fitted curve at half-maximal effect; % of control where 0% means no effect; nearly all actives have a fitted effect of over 55% in size
#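 250 cells/well; 23 nL cpd via pin tool; 48 hr, 37 C, 5% CO2; Hoechst 40 min; imager read of total nuclear intensity, ex 405/em 500-530 nm.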
# KB-3-1 cytotox = qHTS assay for MDR1-selective chemotherapeutics: Primary screen using the parental adenocarcinoma cell KB-3-1; KB-3-1 viability, CellTiter-Glo ATP luminescence, 72 h; Potency, µM (top dose mostly 46.1 µM), actives largely listed as cytotoxic; actives 1.4% (n = 400,000); AID 1347075, 2019; also: potency is read from the fitted curve at half-maximal effect; % is scaled to controls: 0 for no effect and ±100 for the full control effect; nearly all actives have a fitted effect of over 60% in size
#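 KB-3-1 parental drug-naive adenocarcinoma cells in DMEM/10% FBS, incubated 72 h at 37 C with pin-transferred compounds across a concentration series. Viability by CellTiter-Glo luminescence; concentration-response curves fitted after normalization.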
# MCF10A rereplic = A quantitative high throughput screen for small molecules that induce DNA re-replication in MCF 10a normal breast cells | MCF 10A DNA re-replication, Hoechst nuclear intensity, 48 h | Potency, µM (titrated, usually from 46.1 µM), for the others: at the top dose activity, positive = re-replication, usual class: activators | AID 624296, 2012 | actives 2.9% (n = 350,000); also: potency is read from the fitted curve at half-maximal effect; % of control where 0% means no effect; nearly all actives have a fitted effect of over 50% in size
# ASM inhibitor = Inhibitors of Secretory Acid Sphingomyelinase (S-ASM): qHTS; Sphingomyelin phosphodiesterase (Homo sapiens), P17405; actives 0.006% (n = 340,000); placental ASM, HMU-PC fluorogenic substrate, 60 min; Potency, µM (doses to about 57.5 µM), for the others: top-dose activity change, negative = inhibition, most hits filed as inhibitors; also: potency is read from the fitted curve at half-maximal effect
# Target sequence (P17405 47-631 limits assumed): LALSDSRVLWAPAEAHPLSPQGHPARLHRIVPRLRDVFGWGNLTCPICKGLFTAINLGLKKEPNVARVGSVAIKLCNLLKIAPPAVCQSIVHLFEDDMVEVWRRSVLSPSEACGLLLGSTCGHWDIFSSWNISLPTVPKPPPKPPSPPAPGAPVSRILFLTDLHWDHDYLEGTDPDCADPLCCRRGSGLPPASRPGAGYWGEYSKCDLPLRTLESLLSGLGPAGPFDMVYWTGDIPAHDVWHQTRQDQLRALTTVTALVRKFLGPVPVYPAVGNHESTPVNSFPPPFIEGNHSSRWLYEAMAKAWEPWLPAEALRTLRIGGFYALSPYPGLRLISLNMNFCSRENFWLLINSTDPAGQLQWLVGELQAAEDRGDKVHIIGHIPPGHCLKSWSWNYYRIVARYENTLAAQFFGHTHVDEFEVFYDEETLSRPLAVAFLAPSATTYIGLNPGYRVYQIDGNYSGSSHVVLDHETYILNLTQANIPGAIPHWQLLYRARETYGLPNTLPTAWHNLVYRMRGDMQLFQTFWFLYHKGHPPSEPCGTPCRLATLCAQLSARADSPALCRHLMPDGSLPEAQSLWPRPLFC
#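 Fluorescence read-out (Ex 386 nm, Em 447 nm) after stopping the reaction at pH 10. Enzyme: ASM from human placenta; substrate HMU-PC0, 9 uM final; 60 min, 37 °C. Compound preincubation 10 min, ambient temperature.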
# KB-V1 MDR tox = qHTS assay for MDR1-selective chemotherapeutics: Primary screen using the drug-selected MDR subline cells KB-V1 | KB-V1 MDR cells viability, CellTiter-Glo, 72 h | Potency, µM (series often up to 46.1 µM), actives largely listed as cytotoxic | actives 3.4% (n = 400,000) | AID 1347076, 2019; also: potency is read from the fitted curve at half-maximal effect; % is scaled to controls: 0 for no effect and ±100 for the full control effect; nearly all actives have a fitted effect of over 60% in size
#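 KB-V1 MDR subline cells in DMEM (phenol-red free, 10% FBS) exposed to compounds in qHTS concentration series for 72 h at 37 degrees C. Viability read by CellTiter-Glo luminescence; concentration-effect curves fitted after normalization and correction.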
# An asterisk follows results filed as active; i = inactive; ? = inconclusive; . = not tested or not shown. Unless noted, calls follow the shape of the dose curve; as a rule, active = well fitted curve in the direction sought with a large enough effect; inconclusive = small, poorly fitted or top-dose-only effect, or another doubt; inactive = no such curve, though single readings can be large; an effect the other way counts as inactive or inconclusive.
SMILES,Giardia kill,SW480 rereplic,KB-3-1 cytotox,MCF10A rereplic,ASM inhibitor,KB-V1 MDR tox
COCC(=O)N1CCC(Oc2ccc(C(=O)NCCCC3CCCC3)cc2)CC1,9.8,-3.8%,?,-8.7%,-1.8%,9.2µM*
Cc1cc2nnc(SCC(=O)Nc3ccc(F)c(Cl)c3)n2c2ccccc12,.,.,i,.,.,i
Cc1ccccc1C(=O)N1CCCC(CCC(=O)N2CCN(c3ccccn3)CC2)C1 (configuration not stated),-5.7,-6.1%,i,2.5%,0.0%,i
Cc1cc(C)cc(NC(=O)Cn2cc(C(=O)c3cccs3)c3ccccc32)c1,.,.,i,.,.,?
CCCN(CCC)S(=O)(=O)c1ccc(C(=O)N2CCCc3ccccc32)cc1,-7.0,?,?,23.1µM*,-2.9%,?
CC(OC(=O)c1cc(Br)ccc1O)C(=O)Nc1ccc(S(=O)(=O)N2CCCC2)cc1 (configuration not stated),5.0,?,?,?,7.7%,23.1µM*
CC(C)Cc1ccc(CN2CCCC(NC(=O)c3cnc4ccccn4c3=O)C2)cc1 (configuration not stated),2.3,?,16.4µM*,?,18.8%,?
Cc1cccc(NC(=O)c2oc3ccccc3c2NC(=O)c2cc(=O)c3ccc(C)cc3o2)c1,.,.,i,.,.,i
CCN1CCN(C2=C(NS(=O)(=O)c3ccc(Br)cc3)C(=O)c3ccccc3C2=O)CC1,43.2,23.3%,?,26.4%,-0.8%,?
N#CC(C(=O)NCCc1ccccc1)c1nc2ccccc2nc1N1CCCCC1 (configuration not stated),-9.4,?,i,20.6µM*,16.2%,i
OB(O)c1ccc(B(O)O)cc1,2.9,.,i,.,.,i
O=C(CC(=O)Nc1ccccc1F)Nc1ccc2nc3n(c(=O)c2c1)CCCCC3,.,.,i,.,.,i
O=S(=O)(NC1CCCCC1N1CCCCC1)c1ccccc1 (configuration not stated),5.3,-10.7%,i,4.6%,0.1%,i
Cc1cc(C)n(-c2nc3ccccc3nc2N2CCCC2)n1,1.6,-10.3%,i,0.1%,34.3%,13µM*
CCSc1nnc(NC(=O)C(NC(=O)c2ccc(Cl)cc2)C(C)C)s1 (configuration not stated),1.1,-2.3%,i,2.0%,0.1%,11.6µM*
Cc1cccc(CNc2ncnc3ccc(-c4ccc5c(c4)OCCO5)cc23)c1,3.2,21.3%,8.2µM*,?,-18.6%,i
COCCNc1nc(NCc2cccc(OC)c2OC)c2sccc2n1,.,.,i,.,.,?
CCCCc1ccc(-c2csc(/C(C#N)=C\c3ccco3)n2)cc1,17.8,?,i,18.4µM*,8.1%,i
Cn1c(NCC2CCCCC2)nc2cc(-c3ccsc3)sc2c1=O,.,.,18.4µM*,.,.,i
CCCCn1c(SCc2cccc([N+](=O)[O-])c2)nc2ccsc2c1=O,7.1,-8.2%,i,16.4µM*,-8.6%,2.31µM*
COc1ccc(CC(=O)Nc2ncc([N+](=O)[O-])s2)cc1OC,-89.4*,0.9%,?,-2.9%,2.4%,i
CCC(O)(CC)C(=O)NN(C(=O)CCl)c1ccccc1,14.7,?,?,15.3%,-0.6%,i
CC1=CC(C)(C)N2C(=O)C3(NCCc4c3[nH]c3ccccc43)c3cc(C)cc1c32 (configuration not stated),4.7,?,?,9.4%,-6.3%,?
Cc1cc(C)c2oc(-c3ccc(Cl)c(NC(=O)c4cccs4)c3)nc2c1,.,.,i,.,.,i
CCOC(=O)[C@]12CCC=C1N(Cc1ccc(Cl)cc1Cl)C(=O)[C@H](CC(=O)NCc1ccccc1)C2,.,.,i,.,.,?
SMILES,Giardia kill,SW480 rereplic,KB-3-1 cytotox,MCF10A rereplic,ASM inhibitor,KB-V1 MDR tox
CCOC(=O)C1=C(C)NC(C)=C(C(=O)OCC)C1/C=C/c1ccccc1OC,-16.8,23.1µM*,i,?,167.9%,20.6µM*
CCCC(=O)N(C1CC(C)C(C#N)(C#N)C1(C#N)C#N)N(C)C (configuration not stated),-2.8,4.61µM*,i,2.91µM*,4.0%,i
Cc1ccc(-c2cc(C(=O)N/N=C/c3ccc(F)cc3)n[nH]2)o1,-17.5,6.4%,i,-3.6%,-3.6%,i
CCOc1ccc(NC(=O)c2cccc(OC(=S)N3CCOCC3)c2)cc1,-13.6,0.8%,i,10.6%,1.3%,?
CC(=O)N1Cc2cc(C(=O)NCC(F)(F)F)nc(-c3cccc(-c4cccnc4)c3)c2[C@@H]1CCO,.,.,4.11µM*,.,.,i
COc1cc(-c2nnc3sc(C4CCCCC4)nn23)cc(OC)c1OC,3.8,-7.0%,?,20.6µM*,-9.2%,18.4µM*
COc1ccc(-c2cc3nc(NCc4ccc(C)cc4C)n(C)c(=O)c3s2)cc1OC,.,.,14.6µM*,.,.,2.59µM*
COC(=O)c1cn(NC(=O)c2ccc(OC)c(OC)c2)c(=O)c2ccccc12,-4.4,-4.6%,i,-9.0%,-4.3%,i
CCCNC(=O)c1cccc(S(=O)(=O)N2CC3(C)CC2CC(C)(C)C3)c1 (configuration not stated),-25.8,1.1%,i,5.7%,-2.4%,2.06µM*
Cc1ccc(N(C(=O)COc2ccccc2C)S(=O)(=O)c2ccc(Cl)cc2)cc1,.,.,i,.,.,i
COc1ccccc1NC(=O)CSCc1cc(=O)c2c(C)cc(C)cc2[nH]1,.,.,i,.,.,i
CC(C)n1c(CN2CCN(C(=O)c3ccco3)CC2)nc2c1c(=O)n(C)c(=O)n2C,28.1,5.0%,i,-0.3%,4.1%,i
Cc1ccc(C)c(N2CCN(S(=O)(=O)c3c(C)noc3/C=C/N(C)C)CC2)c1,-3.1,4.3%,?,20.6µM*,-7.6%,?
O=C(/C=C/c1cccc(Cl)c1)NNC(=O)c1ccncc1,4.7,-4.3%,?,3.7%,-1.1%,i
CC(NCCc1ccc(S(N)(=O)=O)cc1)C(=O)NCCc1ccc(F)cc1 (configuration not stated),-2.1,-7.3%,i,3.8%,3.4%,i
Cn1c(SCc2cccc([N+](=O)[O-])c2)nc2ccccc2c1=O,0.4,11.0%,?,?,-5.0%,2.59µM*
Cc1c(O)ccc2c3c(c(=O)oc12)CCC(C)C3 (configuration not stated),-0.5,4.0%,i,5.4%,i,?
O=c1[nH]c(-c2cccnc2)nc2sc(-c3ccccc3)cc12,-1.5,3.66µM*,?,1.3µM*,i,2.91µM*
CCCCN(C(=O)C1CC(=O)N(c2ccc(C)cc2)C1)c1c(N)n(CCC)c(=O)[nH]c1=O (configuration not stated),0.0,6.1%,i,1.8%,1.1%,i
Cc1csc(NC(=O)c2nc(-c3ccccc3)n(-c3ccccc3)n2)n1,2.7,-4.9%,?,6.9%,-7.7%,10.3µM*
CCCCCCCCCCCCCCCCCCOC[C@H](COP(=O)([O-])OCC[N+](C)(C)C)OC,.,21.1µM*,.,?,.,.

# Source: PubChem BioAssay (National Center for Advancing Translational Sciences (NCATS))
